CHT PAM = human CHT allosteric activation | CHT-expressing cells, membrane potential dye, choline EC20; hits give high values; LV-AA mutant CHT in HEK293 cells | B-score at 10 µM | 310,000 compounds, 0.49% hits;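 active means initial fluorescence not abnormally high and integrated response B-score, plate-corrected, over 3 SD above library mean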
Target sequence (Q9GZV3 whole entry, looked up): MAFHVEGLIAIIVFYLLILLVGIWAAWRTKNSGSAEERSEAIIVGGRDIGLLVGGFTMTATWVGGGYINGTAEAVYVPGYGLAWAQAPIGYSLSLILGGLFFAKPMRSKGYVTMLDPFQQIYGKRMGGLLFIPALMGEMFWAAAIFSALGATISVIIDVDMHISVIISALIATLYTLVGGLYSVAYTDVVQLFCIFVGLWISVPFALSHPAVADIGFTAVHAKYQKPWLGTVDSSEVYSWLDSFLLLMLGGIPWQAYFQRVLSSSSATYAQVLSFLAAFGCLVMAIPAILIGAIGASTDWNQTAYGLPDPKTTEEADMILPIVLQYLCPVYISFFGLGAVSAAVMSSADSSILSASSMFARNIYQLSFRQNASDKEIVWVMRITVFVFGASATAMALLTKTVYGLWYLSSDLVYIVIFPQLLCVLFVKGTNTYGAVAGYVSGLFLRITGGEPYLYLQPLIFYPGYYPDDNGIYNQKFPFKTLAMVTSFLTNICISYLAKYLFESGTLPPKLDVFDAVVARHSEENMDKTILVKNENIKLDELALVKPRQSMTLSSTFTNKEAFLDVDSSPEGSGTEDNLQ
TAG inh = inhibitors of triacylglycerol accumulation; 230,000 compounds, 0.66% hits; H9c2 cells, Nile Red lipid (TAG) fluorescence; cells loaded with 200 µM oleic acid; inhibition, % at 12.5 µM;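 active means pattern-corrected inhibition of lipid staining of at least 50% with the nuclear-stain viability signal not falling by more than 50%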;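 further: 0% = DMSO wells and 100% = triacsin C control wells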
beta cell repl = induces beta-cell replication in MIN6 cells; MIN6 cells proliferation, ATPlite luminescence, 48 h; cells starved in 0.2% serum; 100% = growth in 10% serum; proliferation, % at 10 µM; 330,000 compounds, 0.29% hits; AID 2380;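 active means compounds whose signal lies at least 3.5 SD above the mean of all wells on their plate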;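 further: 0% = DMSO-treated cells in low-serum medium and 100% = 10% serum control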
CHT block = inhibitors of human choline transporter CHT. Q9GZV3. CHT-expressing cells, membrane potential dye, choline response; hits give low values. B-score at 10 µM. 310,000 compounds, 0.86% hits. AID 488975;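 active means B-score over 3 SD under the library average, and starting fluorescence ratio not unusually high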;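 further: choline stimulus applied at its EC90 after an EC20 pre-addition; B-score computed on integrated fluorescence ratio after choline addition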
CHT inh conf = confirmation of human choline transporter CHT inhibitors; CHT-expressing cells, choline membrane potential dye; LV-to-AA substituted CHT, HEK293 cells; shares compounds with CHT block; 2,400 compounds, 70% hits; CHT activity remaining % of control (hits give low values), % at 10 µM;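 active means choline transporter activity left, mean of duplicates at 10 µM, below buffer-only control mean minus 3 SD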;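 further: depolarization triggered by choline at its EC90 following an EC20 pre-addition; 0% = hemicholinium-3 full block and 100% = buffer-only control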
HEK293 MPD ctr = CHT inhibitor counter-screen hit in parental HEK293 cells; membrane potential ratio readout (active if shifted either direction beyond buffer ±3SD; no single direction) at 10 µM; shares compounds with CHT block; membrane potential dye, choline response; active = decrease or increase beyond buffer ±3SD; 2,400 compounds, 4% hits;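 further: parental cells lack the transporter so any hit is non-specific; ratio is peak minus trough fluorescence over baseline after EC90 choline challenge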
* hit, by the source's call; i = inactive; · = not tested or not shown. The list is not random: actives were taken first. Their share in the collection is about 1.7%.

SMILES	CHT PAM	TAG inh	beta cell repl	CHT block	CHT inh conf	HEK293 MPD ctr
CCn1c(=O)c2ccccc2n(Cc2ccccc2C)c1=O	i	·	3.7	i	·	·
O=C(CSc1ccc2ccccc2c1)Nc1ccncc1	i	·	-3.5	-6.05*	52.2%*	i
Brc1ccc2ncc(Br)cc2c1	i	·	-1.9	i	·	·
CN1CCN(S(=O)(=O)c2ccc(NC(=O)c3ccc(Br)s3)cc2)CC1	i	·	-2.8	-7.72*	24.5%*	i
N#Cc1cn(-c2cccc(C(F)(F)F)c2)c(=O)[nH]c1=O	i	·	-2.9	i	·	·
Clc1c(-c2nnc3n2CCCCC3)sc2ccccc12	i	·	-1.6	-5.27*	36.0%*	-8.49*
CCOC(=O)C1(Cc2ccccc2)CCN(Cc2ccon2)CC1	i	-1.5	6.7	i	·	·
COc1ccc(N2CCN(C(=O)c3cc(-c4cccs4)nc4ccccc34)CC2)cc1	i	-8.9	-2.7	-6.06*	i	i
CCn1c(SCc2nc(-c3ccccc3)no2)nnc1-c1ccco1	i	1.0	-2.9	-5.19*	54.9%*	i
N#CC12CCCCC1CC1CCCCC1(C#N)N2CCO (centres undefined)	i	-9.7	-1.0	-5.74*	i	i
O=C1NC(=O)/C(=C\c2ccc(Br)o2)S1	i	·	-0.5	-5.69*	i	i
N#Cc1c(NCCN)nc(-c2ccccc2)c2c1CCCC2	i	23.7	-3.9	-6.28*	39.6%*	i
CN1CCN(S(=O)(=O)c2ccc(NC(=O)Nc3cccc(Cl)c3)cc2)CC1	i	-9.4	-4.9	-8.11*	28.6%*	i
COc1ccc(C(CC(=O)Nc2ccc(F)cc2)c2ccccc2)cc1 (centres undefined)	i	-10.4	-3.7	i	·	·
COc1ccccc1C(c1nnnn1CC1CCCO1)N1CCC(C(N)=O)CC1 (centres undefined)	i	11.8	-0.4	i	·	·
Cc1cccc(NC(=O)NCc2ccc3c(c2)OCO3)c1C	i	-23.2	0.1	-5.23*	i	i
COc1cc(CCCN2C(=O)C(=O)NC[C@@H]2c2ccccc2)cc(OC)c1OC	i	7.4	-0.5	i	·	·
CNC(=O)c1ccc(=O)n(Cc2cccc(C(F)(F)F)c2)c1	i	8.8	-1.8	i	·	·
C[C@@H]1CN([C@@H](C)CO)C(=O)c2cc(-c3cccnc3)cnc2O[C@H]1CN(C)C(=O)c1cccc(F)c1	·	0.9	·	·	·	·
O=C(CNCc1ccc(Cl)cc1)Nc1cc(S(=O)(=O)N2CCCC2)ccc1Cl	·	-10.5	·	·	·	·
CCCCNc1c(-c2ccc(OC)c(SC(C)CC)c2)nc2cc(C)ccn12 (centres undefined)	·	-9.5	-6.3	·	·	·
COc1ccc2c(Cl)c(-c3nnc4n3CCCCC4)sc2c1	i	·	-2.3	-6.21*	i	i
O=C(O)CC(NC(=O)C1CCCCC1)c1ccc(OC2CCCC2)cc1 (centres undefined)	i	-6.7	-0.7	i	·	·
CCOC(=O)c1c(NC(=O)C2C3C=CC(C3)C2C(=O)O)sc2c1CCC(CC)C2 (centres undefined)	i	·	-3.6	-4.98*	26.6%*	i
Cc1ccnc(SCCn2c(N3CCN(C)CC3)nc3c2c(=O)n(C)c(=O)n3C)n1	i	-10.6	-1.7	i	·	·
SMILES	CHT PAM	TAG inh	beta cell repl	CHT block	CHT inh conf	HEK293 MPD ctr
CCOC(=O)N1CCN(C(=O)CCCn2c(=S)[nH]c3ccsc3c2=O)CC1	i	23.4	-1.7	-12*	6.4%*	i
O=c1c2cc(NC(=S)NC3CCCCC3)ccc2nc2n1CCCCC2	i	5.5	-0.6	-5.41*	58.5%*	i
CCN(C[C@H]1N[C@@](CC)(C(=O)OC)[C@H]2C(=O)N(Cc3ccccc3)C(=O)[C@@H]12)C(=O)NC(C)C	·	-4.4	-1.8	·	·	·
CCn1c(SCc2nc(-c3ccccc3)no2)nnc1-c1cccs1	i	-11.9	0.5	-5.49*	47.0%*	i
O=C(CCc1ccccc1O)NC1CCCc2ccccc21 (centres undefined)	i	·	3.6	-6.16*	i	i
COc1cc(O)cc2c1[C@@H]1Oc3c(ccc(O)c3CC=C(C)C)[C@@H]1CO2	i	·	-4.0	i	·	·
Cn1c2c(c(=O)c3ccccc31)CCCC2	i	6.2	0.5	-8.96*	3.9%*	i
COc1ccc(C(=O)c2ccccc2)c(OCC(=O)NC2CC2)c1	i	7.4	-0.5	i	·	·
Cc1nc2cc(NC(=O)N3CCC(c4ccccc4)C3)ccc2n1C (centres undefined)	i	·	-1.6	i	·	·
O=C(Cc1ccc(-n2c(=O)c3ccccc3n(Cc3ccccc3F)c2=O)cc1)NCC1CCCO1 (centres undefined)	i	·	0.0	-7.85*	41.3%*	i
COC(=O)CSc1nc2ccc(NC(=O)c3ccccc3C(=O)N3CCOCC3)cc2s1	i	·	-2.2	i	·	·
O=S(=O)(NCc1csc(-c2cccs2)n1)c1ccc(Cl)cc1	i	-3.0	1.3	-6.63*	70.3%*	i
CCOc1ccc(NC(=O)OCCN2CCN(CCc3ccccc3)C(C)C2)cc1 (centres undefined)	·	-0.4	·	·	·	·
CNC(=O)[C@H]1O[C@@H](n2cnc3c(NCc4cccc(I)c4)ncnc32)[C@H](O)[C@@H]1O	i	9.2	-2.2	-5.15*	44.1%*	i
CCN(CC)c1ncnc2c1[nH]c1ccccc12	i	-2.1	-0.3	-6.65*	52.1%*	i
CN(C)C(=O)CN1C(=O)C2CC=C(Cl)CC2C1=O (centres undefined)	i	·	-1.1	i	·	·
Cc1cc(Cl)ccc1OC(C)C(=O)Nc1ccc(S(=O)(=O)Nc2cnc3ccccc3n2)cc1 (centres undefined)	i	-6.5	-3.7	-11.1*	42.7%*	i
Cc1nn(CC(=O)Nc2ccc(Cl)cc2Cl)c(=O)c2ccccc12	i	·	1.8	i	·	·
Cc1ccc(C(=O)OCN2C(=O)c3ccccc3C2=O)o1	i	1.6	2.8	i	·	·
CC1=CC(=O)C(C(C)C)=C/C1=N/OS(=O)(=O)c1ccccc1	i	98.4	-4.2	-9.6*	64.1%*	i
CN1C(=O)C(CC(=O)NCCc2ccccc2)N(NC(=O)c2ccc(Cl)cc2)C1=S (centres undefined)	i	2.9	-2.4	-12.1*	i	i
COc1ccc(C(=O)NCCC2=CCCCC2)cc1OC1CCN(C(C)C)CC1	i	·	-2.1	-11.1*	5.1%*	i

Bioassay records as filed in PubChem BioAssay.
